Laboratory results: the supplement of paper PMC10849652
About 7,900 targets were measured; listed, in parts, are those with a hit and a random draw of the rest. About 0.6% of all pairs of compound and target were hits. Values without a mark were called inactive.

What was measured:
Assay in all cases: log2 fold change, soluble protein after heating vs DMSO (PISA); higher = thermal stabilisation; K562 cells, 10 uM, 30 min; active = over 0.2 and 3.5 SD of the protein, either way, in both replicates (recomputed)
[1] = compound: CC1=C(C=C(C=C1)NC(=O)C2=CC(=CC=C2)C(C)(C)C#N)NC3=CC4=C(C=C3)N=CN(C4=O)C
Outline: (§1)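 Aliquots of K562 cells (2×10^6 cells/mL) treated with 10 μM compound for 30 min were heated for 3 min over 48°C-58°C. After pooling and extraction in PBS with 0.5% NP-40 at 4°C, soluble protein from a 21,000xg, 90 min spin was quantified by TMTpro 16plex LC-MS/MS with channel sums equalised. Thermal stability is expressed against control samples, from duplicates, as a log2 fold change.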

[2] = compound: CC1=C(C=C(C=C1)NC(=O)C2=CC(=CC=C2)N(C)C)NC(=O)C3=CC=C(C=C3)O
Outline: as §1

[3] = compound: CC1=CC=C(C=C1)SC2=C3C=C(SC3=CN=C2)C(=O)N
Outline: as §1

[4] = compound: CC1=NC(=CC=C1)C2=C(N=C(N2)C(C)(C)C)C3=CC4=NC=CN=C4C=C3
Outline: as §1

Nexturastat A = compound: CCCCN(Cc1ccc(C(=O)NO)cc1)C(=O)Nc1ccccc1 [Nexturastat A]
Outline: as §1

vemurafenib = compound: CCCS(=O)(=O)Nc1ccc(F)c(C(=O)c2c[nH]c3ncc(-c4ccc(Cl)cc4)cc23)c1F [vemurafenib]
Outline: as §1

[5] = compound: CCCS(=O)(=O)Nc1ccc(F)c(C(=O)c2c[nH]c3ncc(Cl)cc23)c1F
Outline: as §1

[6] = compound: CCCc1cc(C)[nH]c(=O)c1CNC(=O)c1cc(-c2ccnc(N3CCN(C)CC3)c2)cc2c1cnn2C(C)C
Outline: as §1

givinostat = compound: CCN(CC)Cc1ccc2cc(COC(=O)Nc3ccc(C(=O)NO)cc3)ccc2c1 [givinostat]
Outline: as §1

barasertib = compound: CCN(CCCOc1ccc2c(Nc3cc(CC(=O)Nc4cccc(F)c4)[nH]n3)ncnc2c1)CCOP(=O)(O)O [barasertib]
Outline: as §1

volasertib = compound: CC[C@@H]1C(=O)N(C)c2cnc(Nc3ccc(C(=O)N[C@H]4CC[C@H](N5CCN(CC6CC6)CC5)CC4)cc3OC)nc2N1C(C)C [volasertib]
Outline: as §1

[7] = compound: CC[C@H](C)N1C=C(C2=C(C=C(C=C21)C3=CN=C(C=C3)N4CCNCC4)C(=O)NCC5=C(C=C(NC5=O)C)C)C
Outline: as §1

epoxomicin = compound: CC[C@H](C)[C@@H](C(=O)N[C@@H]([C@@H](C)O)C(=O)N[C@@H](CC(C)C)C(=O)[C@]1(CO1)C)NC(=O)[C@H]([C@@H](C)CC)N(C)C(=O)C [epoxomicin]
Outline: as §1

[8] = compound: CCn1c(C(=O)N(C2CC2)C2CC2)cc2c3c(ncn3C)c(Nc3cc(C)n(C)n3)nc21
Outline: as §1

[9] = compound: CCn1cc(-c2ccnc3[nH]c(-c4cccc(CN(C)C)c4)cc23)c(-c2ccc(NC(=O)N(C)C)cc2)n1
Outline: as §1

[10] = compound: CN(C)CC(=O)Nc1ccc2[nH]c(=O)c3ccccc3c2c1
Outline: as §1

rosiglitazone = compound: CN(CCOC1=CC=C(C=C1)C[C@H]2C(=O)NC(=O)S2)C3=CC=CC=N3 (racemic) [rosiglitazone]
Outline: as §1

[11] = compound: CN1C2=C(C3=C1C(=O)N(N=C3)CC4=CC(=CC=C4)N)SC(=C2)S(=O)C
Outline: as §1

[12] = compound: CN1CCC(CNc2ccc3ncc(-c4cccc(OC(F)(F)F)c4)n3n2)CC1
Outline: as §1

[13] = compound: CC[C@@H]1C(=O)N(C)c2cnc(Nc3ccc(C(=O)NC4CCN(C)CC4)cc3OC)nc2N1C1CCCC1
Outline: as §1

Sequence of UniProt Q9NQX7 (Q9NQX7 whole entry, looked up): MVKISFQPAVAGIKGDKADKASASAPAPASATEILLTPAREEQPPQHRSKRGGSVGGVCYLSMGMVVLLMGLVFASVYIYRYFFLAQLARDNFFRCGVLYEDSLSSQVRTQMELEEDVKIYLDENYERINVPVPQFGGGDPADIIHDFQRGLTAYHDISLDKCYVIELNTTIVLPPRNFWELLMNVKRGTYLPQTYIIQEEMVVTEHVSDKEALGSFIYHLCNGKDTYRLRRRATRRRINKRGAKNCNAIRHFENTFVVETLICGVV
Sequence of UniProt O43513 (O43513 whole entry, looked up): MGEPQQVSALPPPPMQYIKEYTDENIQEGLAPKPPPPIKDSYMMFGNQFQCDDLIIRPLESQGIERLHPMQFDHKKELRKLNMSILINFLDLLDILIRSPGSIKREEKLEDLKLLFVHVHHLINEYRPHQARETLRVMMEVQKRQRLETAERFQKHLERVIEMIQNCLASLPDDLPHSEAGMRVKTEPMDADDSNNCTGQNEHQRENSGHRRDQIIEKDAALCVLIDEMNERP
Sequence of UniProt Q71SY5 (Q71SY5 whole entry, looked up): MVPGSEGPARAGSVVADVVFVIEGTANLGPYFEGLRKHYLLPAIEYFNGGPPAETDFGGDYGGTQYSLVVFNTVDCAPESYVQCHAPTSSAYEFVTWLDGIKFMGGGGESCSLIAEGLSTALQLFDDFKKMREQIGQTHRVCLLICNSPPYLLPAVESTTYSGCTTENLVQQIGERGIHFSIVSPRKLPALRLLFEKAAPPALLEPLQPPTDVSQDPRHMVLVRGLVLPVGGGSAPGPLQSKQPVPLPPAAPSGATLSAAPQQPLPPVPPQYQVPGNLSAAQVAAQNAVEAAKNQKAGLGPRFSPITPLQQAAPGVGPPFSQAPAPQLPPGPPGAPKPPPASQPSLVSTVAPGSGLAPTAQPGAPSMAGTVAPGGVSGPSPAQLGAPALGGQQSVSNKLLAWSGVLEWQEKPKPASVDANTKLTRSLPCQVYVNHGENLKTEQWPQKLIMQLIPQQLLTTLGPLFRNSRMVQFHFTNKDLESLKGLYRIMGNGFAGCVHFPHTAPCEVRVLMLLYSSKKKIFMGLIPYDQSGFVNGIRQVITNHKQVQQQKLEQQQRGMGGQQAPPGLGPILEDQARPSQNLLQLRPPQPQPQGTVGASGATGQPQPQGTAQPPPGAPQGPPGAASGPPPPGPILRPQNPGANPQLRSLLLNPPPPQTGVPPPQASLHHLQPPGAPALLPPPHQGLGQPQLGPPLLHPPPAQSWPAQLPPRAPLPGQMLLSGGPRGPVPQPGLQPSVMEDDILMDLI
Sequence of UniProt Q08334 (Q08334 whole entry, looked up): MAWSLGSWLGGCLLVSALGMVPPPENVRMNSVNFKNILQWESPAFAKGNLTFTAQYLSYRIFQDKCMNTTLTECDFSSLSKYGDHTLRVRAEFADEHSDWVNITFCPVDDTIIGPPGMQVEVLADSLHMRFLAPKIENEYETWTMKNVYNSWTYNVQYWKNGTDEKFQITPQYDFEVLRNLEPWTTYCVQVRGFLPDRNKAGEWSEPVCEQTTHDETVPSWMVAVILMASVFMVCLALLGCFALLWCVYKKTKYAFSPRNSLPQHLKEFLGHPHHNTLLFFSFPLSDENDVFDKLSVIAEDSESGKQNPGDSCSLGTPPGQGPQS
Sequence of UniProt Q96G25 (Q96G25 whole entry, looked up): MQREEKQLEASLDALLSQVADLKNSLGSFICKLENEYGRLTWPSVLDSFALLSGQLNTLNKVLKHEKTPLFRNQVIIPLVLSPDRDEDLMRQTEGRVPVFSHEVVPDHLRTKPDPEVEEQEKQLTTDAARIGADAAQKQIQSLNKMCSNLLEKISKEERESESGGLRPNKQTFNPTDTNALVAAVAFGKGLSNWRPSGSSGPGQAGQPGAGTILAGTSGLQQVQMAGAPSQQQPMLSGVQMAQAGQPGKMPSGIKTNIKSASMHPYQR
Sequence of UniProt Q96PV6 (Q96PV6 whole entry, looked up): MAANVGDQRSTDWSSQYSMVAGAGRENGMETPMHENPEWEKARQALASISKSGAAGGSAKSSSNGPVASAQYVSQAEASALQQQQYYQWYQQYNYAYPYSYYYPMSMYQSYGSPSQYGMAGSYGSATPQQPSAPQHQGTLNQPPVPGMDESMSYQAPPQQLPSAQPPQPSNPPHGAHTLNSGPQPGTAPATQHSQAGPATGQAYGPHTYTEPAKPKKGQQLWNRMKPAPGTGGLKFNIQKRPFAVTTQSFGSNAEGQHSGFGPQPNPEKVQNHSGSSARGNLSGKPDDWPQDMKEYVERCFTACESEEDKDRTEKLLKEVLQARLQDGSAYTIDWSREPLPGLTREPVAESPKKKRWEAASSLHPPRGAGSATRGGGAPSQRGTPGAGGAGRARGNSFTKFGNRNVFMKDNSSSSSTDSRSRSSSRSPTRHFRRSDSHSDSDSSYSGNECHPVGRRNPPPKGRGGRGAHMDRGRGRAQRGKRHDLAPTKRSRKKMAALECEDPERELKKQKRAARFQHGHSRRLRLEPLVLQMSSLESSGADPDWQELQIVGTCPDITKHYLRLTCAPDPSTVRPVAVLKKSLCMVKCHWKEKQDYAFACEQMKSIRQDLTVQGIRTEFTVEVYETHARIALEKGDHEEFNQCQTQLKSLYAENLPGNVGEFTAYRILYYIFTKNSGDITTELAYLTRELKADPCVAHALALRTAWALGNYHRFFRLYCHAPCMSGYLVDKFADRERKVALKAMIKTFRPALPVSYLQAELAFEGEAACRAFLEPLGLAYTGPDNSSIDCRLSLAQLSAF
Sequence of UniProt O15066 (O15066 whole entry, looked up): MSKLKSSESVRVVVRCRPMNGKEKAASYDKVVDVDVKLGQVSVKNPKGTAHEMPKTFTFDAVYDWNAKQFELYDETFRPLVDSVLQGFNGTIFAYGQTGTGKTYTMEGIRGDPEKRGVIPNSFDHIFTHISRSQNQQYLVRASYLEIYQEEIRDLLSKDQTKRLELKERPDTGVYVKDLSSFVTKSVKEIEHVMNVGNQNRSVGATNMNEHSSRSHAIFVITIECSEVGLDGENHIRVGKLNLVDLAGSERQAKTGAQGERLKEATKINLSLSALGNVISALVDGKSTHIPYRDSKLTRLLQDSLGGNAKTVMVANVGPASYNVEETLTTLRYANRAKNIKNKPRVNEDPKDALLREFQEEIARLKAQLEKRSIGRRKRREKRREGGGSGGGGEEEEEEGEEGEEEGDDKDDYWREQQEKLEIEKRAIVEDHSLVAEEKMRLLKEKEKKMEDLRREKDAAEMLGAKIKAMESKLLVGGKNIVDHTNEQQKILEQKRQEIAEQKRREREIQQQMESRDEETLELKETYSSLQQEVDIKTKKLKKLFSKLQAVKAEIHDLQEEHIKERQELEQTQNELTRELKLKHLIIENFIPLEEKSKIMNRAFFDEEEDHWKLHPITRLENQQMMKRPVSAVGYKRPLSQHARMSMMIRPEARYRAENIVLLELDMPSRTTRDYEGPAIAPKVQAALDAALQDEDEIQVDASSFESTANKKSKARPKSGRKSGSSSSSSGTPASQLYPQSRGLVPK
Sequence of UniProt Q9NVC6 (Q9NVC6 whole entry, looked up): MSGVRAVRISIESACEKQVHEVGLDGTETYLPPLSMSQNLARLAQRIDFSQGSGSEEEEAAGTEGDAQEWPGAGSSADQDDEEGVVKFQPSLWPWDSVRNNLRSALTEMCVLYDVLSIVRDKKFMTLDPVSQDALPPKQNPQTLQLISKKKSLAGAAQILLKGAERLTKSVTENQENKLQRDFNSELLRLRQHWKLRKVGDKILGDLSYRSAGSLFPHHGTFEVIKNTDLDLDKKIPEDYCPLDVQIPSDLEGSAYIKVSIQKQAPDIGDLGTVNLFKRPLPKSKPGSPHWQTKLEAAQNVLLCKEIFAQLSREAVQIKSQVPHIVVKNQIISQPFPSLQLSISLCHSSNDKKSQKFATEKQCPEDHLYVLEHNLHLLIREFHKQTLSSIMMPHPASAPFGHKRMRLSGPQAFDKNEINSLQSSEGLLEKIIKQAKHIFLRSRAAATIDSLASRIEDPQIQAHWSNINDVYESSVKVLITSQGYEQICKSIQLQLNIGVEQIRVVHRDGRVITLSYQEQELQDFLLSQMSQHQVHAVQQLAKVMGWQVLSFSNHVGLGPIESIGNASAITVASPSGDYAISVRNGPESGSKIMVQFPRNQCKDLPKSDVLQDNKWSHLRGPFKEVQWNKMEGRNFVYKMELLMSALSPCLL
Sequence of UniProt Q9Y4K4 (Q9Y4K4 whole entry, looked up): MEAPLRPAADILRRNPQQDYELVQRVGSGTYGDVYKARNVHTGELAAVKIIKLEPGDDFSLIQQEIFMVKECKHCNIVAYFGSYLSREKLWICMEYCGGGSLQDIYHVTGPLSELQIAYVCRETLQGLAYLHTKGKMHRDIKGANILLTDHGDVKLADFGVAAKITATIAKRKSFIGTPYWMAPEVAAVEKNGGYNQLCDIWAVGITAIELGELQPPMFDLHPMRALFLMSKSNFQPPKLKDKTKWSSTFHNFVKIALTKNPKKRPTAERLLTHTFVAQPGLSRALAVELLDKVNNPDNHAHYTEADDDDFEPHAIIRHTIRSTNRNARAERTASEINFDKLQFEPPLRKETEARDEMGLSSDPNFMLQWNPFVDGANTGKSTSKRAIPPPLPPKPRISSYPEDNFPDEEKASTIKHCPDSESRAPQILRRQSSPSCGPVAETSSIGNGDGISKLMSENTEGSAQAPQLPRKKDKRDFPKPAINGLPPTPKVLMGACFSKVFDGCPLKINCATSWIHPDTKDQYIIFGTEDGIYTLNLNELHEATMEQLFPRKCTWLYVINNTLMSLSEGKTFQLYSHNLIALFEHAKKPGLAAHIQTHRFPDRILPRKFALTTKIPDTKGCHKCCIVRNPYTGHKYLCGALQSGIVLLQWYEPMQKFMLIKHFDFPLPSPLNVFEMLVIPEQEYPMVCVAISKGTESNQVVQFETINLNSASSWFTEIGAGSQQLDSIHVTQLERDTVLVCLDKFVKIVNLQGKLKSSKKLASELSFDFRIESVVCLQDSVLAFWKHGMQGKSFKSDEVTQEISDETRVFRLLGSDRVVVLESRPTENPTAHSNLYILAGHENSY

Row | Target | log2 fold change [1] | log2 fold change [2] | log2 fold change [3] | log2 fold change [4] | log2 fold change (Nexturastat A) | log2 fold change (vemurafenib) | log2 fold change [5] | log2 fold change [6] | log2 fold change (givinostat) | log2 fold change (barasertib) | log2 fold change (volasertib) | log2 fold change [7] | log2 fold change (epoxomicin) | log2 fold change [8] | log2 fold change [9] | log2 fold change [10] | log2 fold change (rosiglitazone) | log2 fold change [11] | log2 fold change [12] | log2 fold change [13]
1 | LUZP1 (UniProt Q86V48) | -0.128 | 0.136 | -0.005 | -0.182 | 0.184 | 0.05 | -0.091 | -0.029 | 0.031 | -0.062 | -0.021 | -0.026 | -0.22 | 0.09 | 0.026 | 0.035 | 0.026 | 0.026 | -0.039 | 
2 | MAP3K20 isoform 2 (UniProt Q9NYL2) | -0.375 (active) |  | -0.038 | 0.295 | 0.16 |  | 0.044 | -0.017 | 0.003 |  | -0.1 | -0.067 | -0.03 | 0.018 |  |  |  |  |  | 
3 | MED17 (UniProt Q9NVC6) | 0.042 | -0.03 | -0.186 | 0.005 | 0.052 | 0.071 | -0.168 | 0.025 | -0.014 |  | -0.021 | -0.008 | -0.015 | -0.027 | 0.08 | 0.037 |  | 0.036 | -0.134 | -0.011
4 | KIF3B (UniProt O15066) | -0.082 | 0.05 | -0.022 | -0.042 | 0.097 | 0.018 | 0.017 | -0.019 | 0.067 | -0.062 | -0.009 |  | -0.134 | -0.204 | 0.159 | -0.078 | 0.106 | -0.052 | 0.378 (active) | 0.156
5 | LMBRD1 (UniProt Q9NUN5) | 0.073 | 0.02 | 0.023 |  | -0.034 | -0.101 | -0.057 | -0.077 | 0.05 | -0.039 | 0.032 | 0.015 | 0.065 | -0.01 | -0.015 | 0.015 | -0.016 | 0.133 | -0.351 | -0.073
6 | MFSD11 (UniProt O43934) | -0.171 |  | 0.038 | 0.013 | -0.097 | -0.012 | 0.039 | -0.02 |  | 0.013 | 0.021 | -0.108 | 0.03 |  | 0.021 | 0.017 | -0.006 | -0.026 | -0.345 (active) | -0.244
7 | IP6K1 (UniProt Q92551) | 0.443 | 0.022 |  |  | 0.232 |  | -0.015 | 0.068 | -0.008 | 0.259 | -0.176 |  | 0 | -0.253 | 0.028 |  | 0.091 | 0.147 | -0.052 | 0.127
8 | LRFN1 (UniProt Q9P244) | 0.052 | 0.076 | 0.02 | -0.101 | 0.241 | -0.031 | 0.054 |  | -0.025 | 0.037 | 0.033 |  | -0.125 | 0.07 |  | 0.134 | 0.006 | 0.069 |  | -0.015
9 | MED7 (UniProt O43513) | 0.049 | -0.023 | -0.009 | 0.015 | 0.212 | -0.021 | -0.093 |  | -0.008 | -0.149 | 0.139 | -0.287 | 0.127 | 0.015 |  | 0.021 | -0.059 | -0.172 |  | 
10 | MED8 isoform 2 (UniProt Q96G25) | -0.085 | 0.038 | -0.03 | 0.089 | 0.045 | 0.36 (active) | -0.027 | 0.081 | -0.038 | -0.059 | 0.1 | 0.046 | -0.051 | 0.009 |  | -0.075 | 0.007 | 0.052 |  | 0.027
11 | KCNK5 (UniProt O95279) | -0.114 |  | 0.195 | 0.084 | 0.106 |  | 0.1 | 0.157 | -0.319 | 0.097 | -0.174 |  | 0.046 | 0.004 | 0.047 |  | 0.179 | 0.223 | -0.073 | -0.042
12 | INTS5 (UniProt Q6P9B9) | 0.091 | -0.061 | 0.026 | 0.042 | 0.01 | 0.087 | 0.074 | 0.122 | 0.038 | 0.015 | -0.152 | 0.049 | 0.052 | -0.046 |  | -0.003 | 0.212 | -0.133 |  | 
13 | MARK2 (UniProt E9PC69) | -0.011 | -0.018 | 0.094 | 0.06 | 0.025 | -0.005 | -0.034 |  | 0.132 | 0.034 | -0.469 | 0.086 | 0.023 | -0.137 |  | -0.028 | -0.014 | 0.187 |  | 0.044
14 | LRBA, A0A494BZW2 | -0.082 | 0.06 | -0.048 | 0.078 | -0.264 |  | 0.272 | 0.038 | 0.264 | 0.026 | -0.025 | 0.007 | -0.03 | -0.193 | -0.039 |  | 0.011 | 0.043 | -0.115 | -0.04
15 | ITM2C (UniProt Q9NQX7) | 0.096 | 0.004 | 0.187 |  | 0.084 | 0.006 | -0.014 |  | 0.09 | 0.057 | -0.312 | 0.049 | -0.149 | -0.096 | -0.104 | -0.046 | 0.069 | 0.125 | 0.218 | 
16 | MED12 isoform 2 (UniProt Q93074) | 0.034 | -0.202 | -0.015 | -0.09 | 0.012 |  | 0.071 | 0.023 | 0.106 | -0.135 | -0.211 | 0.091 | -0.17 | 0.083 | 0.086 |  | 0.074 | 0.154 | -0.071 | -0.055
17 | MCM10 (UniProt Q7L590) | 0.209 |  | 0.166 | 0.155 | 0.028 | -0.016 | 0.217 | -0.037 | -0.065 | -0.012 | 0 | -0.034 | 0.148 | 0.069 | -0.037 | -0.023 | -0.164 |  | 0.096 | -0.074
18 | MAP4K5 (UniProt Q9Y4K4) | 0.01 | 0.082 | 0.025 | -0.012 | -0.042 | -0.025 | -0.008 | -0.047 | -0.024 | 0.1 | -0.135 | -0.004 | -0.014 | -0.084 | -0.126 | -0.026 | -0.005 |  | 0.051 | 
19 | LYN isoform 2 (UniProt P07948) | 0.056 |  | -0.079 | -0.079 | 0.376 | 0.095 | -0.296 |  | -0.168 |  | -0.003 | 0.036 | 0.246 | 0.076 |  | 0.007 |  |  |  | 
20 | MED22 (UniProt Q15528) | -0.023 | 0.034 |  | 0.015 | -0.033 | 0.043 |  | 0.014 | 0.117 | 0.028 |  | 0.097 | 0.02 | 0.134 |  | -0.019 | 0.076 | -0.043 |  | 0.133
21 | IL10RB (UniProt Q08334) | 0.19 |  | -0.012 | -0.17 | 0.082 | -0.004 | 0.018 |  | 0.088 | 0.063 | -0.086 | 0.05 | 0.056 | -0.089 | -0.247 | -0.018 | 0.087 | 0.007 | 0.084 | 0.045
22 | LPIN3 isoform 2 (UniProt Q9BQK8) | -0.152 | 0.005 | -0.04 |  | -0.014 | -0.001 | -0.069 | -0.014 | -0.006 | -0.054 | -0.015 | 0.04 | 0.073 | -0.048 | -0.078 | -0.054 | 0.135 | 0.002 | -0.27 (active) | 0.016
23 | MED25 isoform 3 (UniProt Q71SY5) | -0.033 | 0.022 | -0.012 | -0.014 |  | 0.141 | 0.05 | -0.083 | 0.105 | 0.019 | -0.051 | 0.027 |  | -0.076 | -0.203 | 0.096 | 0.018 | -0.155 | -0.043 | 0.057
24 | JAK3 (UniProt P52333) | -0.002 | -0.056 | 0.066 | 0.099 | -0.478 (active) | -0.032 | -0.029 | 0.016 | -0.16 | 0.016 | -0.075 | 0.09 | -0.033 | 0.081 | 0.128 | -0.042 | 0.011 | -0.01 | 0.012 | 
25 | LENG8 (UniProt Q96PV6) | 0.112 | -0.201 |  | 0.009 | -0.139 | 0.146 |  | 0.066 | 0.09 | 0.173 |  | -0.009 | 0.101 | 0.005 | 0.073 | 0.065 | 0.017 | -0.225 | -0.238 | -0.029
